Experimental data as given in PubChem BioAssay AID1852 (Sanford-Burnham Center for Chemical Genomics, 2009).
The whole screen tested about 2,500 compounds, of which about 1,100 (44%) were called active.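 Rule for the calls: active = inhibition above 50% at 4 µM in the single-point screen; inactive = inhibition of 50% or less.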 So high a share suggests a set chosen from earlier hits. Some of the results follow.

assay: TNF-a-driven NF-kB reporter inhibitors, primary screen, selectivity assay for NOD1/NOD2 signaling inhibitor project, cell-based, HEK293T NF-kB-Luc, luminescence (AID 1852); conditions: TNF-a induced, 14 h, at 4 µM, hits give high values

Compound | inhibition
CC(=O)NC(c1ccc(C)cc1)c1cc([N+](=O)[O-])c2cccnc2c1O (stereo not drawn) | 76.4% (active)
O=C(Nc1c(Cl)ccc2nsnc12)c1ccc([N+](=O)[O-])o1 | 16% (inactive)
c1csc(Cc2nn3c(-c4ccncc4)nnc3s2)c1 | 42.2% (inactive)
Cc1nc(C)c(C(=O)NNS(=O)(=O)c2ccc3ccccc3c2)s1 | 21.5% (inactive)
Cc1nc(N2CCN(C(=O)COc3ccccc3)CC2)c2c(C)c(C)sc2n1 | 23.4% (inactive)
Cc1cc(C(=O)COc2cccnc2[N+](=O)[O-])c(C)n1Cc1ccco1 | -11% (inactive)
Cc1ccc(N(Cc2cc(=O)[nH]c3ccccc23)C(=O)CCl)cc1 | 106% (active)
O=C(COc1nsnc1N1CCOCC1)Nc1ccc(Br)cc1 | 4.1% (inactive)
CCC(C)c1ccc(C(C)NC(=S)NC2CCCCC2)cc1 (stereo not drawn) | 21.1% (inactive)
Cc1cc(C(=O)N/N=C/c2cc(Br)cc(Br)c2OC(=O)c2cccc(F)c2)n[nH]1 | 75.2% (active)
COc1ccc(Nc2cc(Nc3cc(OC)c(OC)c(OC)c3)ncn2)cc1 | 59.9% (active)
O=C(NC1CCCCC1)N1CCN(c2nc(-c3ccccc3)cs2)CC1 | 48.4% (inactive)
Cc1ccc(NC(=O)c2ccccc2NS(=O)(=O)c2ccc(Cl)s2)cc1 | 71.2% (active)
COc1ccc(OC)c(-c2csc(NC(=O)C3=NNC(=O)CC3)n2)c1 | 37.1% (inactive)
COc1cccc(CN(C)C(=O)c2cc(COc3ccc4ncccc4c3)on2)c1 | 56.4% (active)
Cc1ccc(-n2c(C)c([N+](=O)[O-])c3ccc(O)cc32)cc1 | 40.4% (inactive)
COc1cc(/C=N\NC(=O)c2ccc(-c3ccccc3)cc2)cc(Br)c1O | 43% (inactive)
COc1ccc(C(C(=O)NC2CCCCC2)N(C(=O)CCl)c2ccc(C)cc2)cc1 (stereo not drawn) | 37% (inactive)
O=[N+]([O-])c1ccc(O)c(Nc2ncnc3ccccc23)c1 | 4.9% (inactive)
CCOC(=O)c1cc(-c2ccccc2)sc1NC(=O)c1cc(OC)c(OC)c(OC)c1 | -26.7% (inactive)
O=[N+]([O-])c1cccc(NC(=S)Nc2nc(-c3ccc(Cl)cc3Cl)cs2)c1 | 64.3% (active)
COc1ccc(-c2cc(=O)oc3c(C)c(OC(=O)c4cccs4)ccc23)cc1 | 63.9% (active)
O=C(N/N=C/c1cn(-c2ccccc2)nc1-c1cc2ccccc2o1)c1c[nH]c2ccccc12 | -224% (inactive)
COc1ccccc1-c1nc(C#N)c(N2CCN(c3cccc(Cl)c3)CC2)o1 | -20.8% (inactive)

Compound | inhibition
Cn1nc([N+](=O)[O-])nc1Sc1cccc2cccnc12 | 31.7% (inactive)
C=CCn1nc([N+](=O)[O-])nc1Sc1cccc2cccnc12 | 95.9% (active)
COc1ccc(-c2n(Cc3ccccc3)c3ccccc3[n+]2Cc2ccccc2)cc1 | 53.1% (active)
COC(CNC(=O)c1c[nH]c2ccc(S(=O)(=O)N3CCOCC3)cc2c1=O)OC | 9.8% (inactive)
COc1ccc(/C=c2/sc3nc(-c4ccccc4)c(-c4ccccc4)n3c2=O)cc1 | -25.7% (inactive)
CCOC(=O)C1CCN(S(=O)(=O)c2ccc3c(c2)N(C(C)=O)CC(C)S3)CC1 (stereo not drawn) | 5.4% (inactive)
Cc1nc(SCC(=O)Nc2nc3ccccc3s2)c(C#N)c(C)c1C | 61.7% (active)
Cc1ccc(S(=O)(=O)c2ccc([N+](=O)[O-])cn2)cc1 | 38.5% (inactive)
Cc1ccc(NC(=O)c2ccccc2NS(=O)(=O)c2ccc(F)cc2)cc1S(=O)(=O)N1CCCCC1 | 81.2% (active)
Cc1c(NS(=O)(=O)c2ccc3c(c2)OCCO3)cccc1-c1nc2cccnc2s1 | 48.1% (inactive)
CCCc1cc(NC(=O)CCl)n(-c2ccccc2)n1 | 40.2% (inactive)
Cc1cccc(CS(=O)(=O)c2ncc(Cl)c(C(=O)Nc3c(C)cccc3C)n2)c1 | 46.2% (inactive)
Cc1ccc(OCC(=O)c2cc(C)n(-c3ccccc3)c2C)c([N+](=O)[O-])n1 | 72.3% (active)
Cc1ccc(NC(=O)CN(c2ccc(Cl)cc2)S(=O)(=O)c2cc([N+](=O)[O-])ccc2Cl)c(C)c1 | -17.7% (inactive)
O=C(Nc1ccc(Cl)cn1)C1CCN(c2ncnc3c2nc2n3CCCCC2)CC1 | 76.4% (active)
COc1ccc(OC)c(Nc2c3c(nc4ccccc24)CCC3)c1 | 49.6% (inactive)
COc1ccc(CCNC(=O)C(C)n2nc(C)c3c(C)n(-c4ccc(C)cc4)nc3c2=O)c(OC)c1 (stereo not drawn) | 56.1% (active)
N#Cc1c(-c2ccccc2)nc(SCc2cccc(C(F)(F)F)c2)[nH]c1=O | -14.5% (inactive)
COc1ccc(CCNc2ncnc3cc(OC)c(OC)cc23)cc1OC | 54.8% (active)
COc1cccc(NC(=O)CCC2CCN(C(=O)c3cncs3)CC2)c1 | 4.6% (inactive)
Cc1cc(C)c(S(=O)(=O)/N=C2\C=C(Nc3ccc(C(=O)O)cc3)C(=O)c3ccccc32)c(C)c1 | 107% (active)
COc1ccc2c(C(=O)CCl)c[nH]c2c1 | 66.7% (active)
COc1ccc(Nc2nc(NCC3CCCO3)c3ccccc3n2)c(OC)c1 (stereo not drawn) | 31.4% (inactive)
Cc1c(Nc2c3ccccc3nc3ccccc23)c(=O)n(-c2ccccc2)n1C | 27.4% (inactive)

Compound | inhibition
Cc1cc(C(=O)N/N=C/c2cc(Br)ccc2OC(=O)c2ccccc2)n[nH]1 | 91.1% (active)
O=c1cc(C(F)(F)F)[nH]c2ccc(C(F)(F)F)cc12 | 73.1% (active)
O=C(NC1CCCCC1)C(c1cccnc1)N(C(=O)CCl)c1ccccc1Cl (stereo not drawn) | 58.7% (active)
CC(C)(C)c1ccc(C(=O)N2CCCCCC2=O)cc1 | 69.6% (active)
O=S(=O)(Nc1nc2ccccc2nc1Nc1ccc(N2CCOCC2)cc1)c1cc(Cl)ccc1Cl | 77% (active)
COc1ccc(-c2cn[nH]c2-c2ccc(OCc3ccc(F)cc3)cc2O)cc1OC | 4.6% (inactive)
COc1ccc(CCNc2ncnc3sc(C)cc23)cc1OC | 58.6% (active)
COc1ccc(NC(=O)/C(Cl)=C(/Cl)S(=O)Cc2ccccc2)cn1 (stereo not drawn) | 104% (active)
COc1ccc(NC(=O)/C(C#N)=C/c2cc(C)n(-c3ccc(N4CCOCC4)c([N+](=O)[O-])c3)c2C)cc1 | 15% (inactive)
O=C(CCCN1C(=O)/C(=C/c2ccccc2Cl)SC1=S)NNC(=O)c1ccccc1 | -19.2% (inactive)
Cc1ccc(NC(=O)O/N=C/c2c(C)nn(C(C)(C)C)c2C)cc1Cl | 90.2% (active)
CCn1c(SCC(=O)Nc2ccc(OC)cc2)nc2nc3c(cc2c1=O)CCCC3 | -16.7% (inactive)
CC1C/C(=C/c2ccncc2)C(=O)/C(=C/c2ccncc2)C1 (stereo not drawn) | 106% (active)
Cc1nnc(Sc2nc3ccccc3o2)c2ccccc12 | 45.3% (inactive)
Cc1csc2ncnc(N3CCN(S(=O)(=O)c4cccc(C(F)(F)F)c4)CC3)c12 | 44.4% (inactive)
CCOC(=O)c1c(NC(=O)CSc2ncn[nH]2)sc(C)c1C | 37.2% (inactive)
CCOc1cc(/C=C2\C(=N)N3N=C(S(C)(=O)=O)SC3=NC2=O)ccc1OCCOc1cccc(OC)c1 | -31.3% (inactive)
COc1ccc(N(CC(=O)Nc2cccc(N(C)S(C)(=O)=O)c2)S(=O)(=O)c2ccc(C)cc2)cc1 | 14.3% (inactive)
O=C(Nc1nc(-c2ccccn2)cs1)Nc1ccc(F)cc1F | 82.1% (active)
CC1=NNC(=O)/C1=C\c1cn(-c2ccccc2)nc1-c1cccs1 | -42.7% (inactive)
O=c1oc2ccccc2c(Nc2cc3ccccc3cc2O)c1[N+](=O)[O-] | -0.3% (inactive)
O=[N+]([O-])c1ccc(O)c(/C=N/Nc2ccc(Cl)nn2)c1 | 70.3% (active)
CCOC(=O)C1CCCN(C(=O)c2ccc3c(=O)n(CCOC)c(=S)[nH]c3c2)C1 (stereo not drawn) | 21.6% (inactive)
Cc1ccc(C(=O)CN2C(=O)c3ccccc3S2(=O)=O)cc1 | 85.1% (active)

Compound | inhibition
CN(Cc1nccs1)C(=O)c1cc(COc2cccc3cnccc23)on1 | 66.3% (active)
COc1ccc(C(=O)c2c(C(F)(F)F)oc3c2C(=O)c2ccccc2C3=O)cc1OC | 102% (active)
CC(C)COc1ccc(C(=O)Nc2sc3c(c2C(=O)O)CC(C)(C)OC3)cc1 | 35.4% (inactive)
CNc1nc(-c2ccc3c(c2)CCN3S(=O)(=O)c2ccccc2)c(C)s1 | 79.2% (active)
Cc1c(C#N)c(NC(=O)CCl)n(Cc2cccs2)c1C | 101% (active)
O=C(c1[nH]ncc1-c1ccc(Cl)cc1)C1CO1 (stereo not drawn) | 12.8% (inactive)
O=C(N/N=C/c1ccccc1O)c1cccc2ccccc12 | 99.3% (active)
COc1ccc(-c2cc(C(F)(F)F)nc(S(C)(=O)=O)n2)cc1OC | 89.3% (active)
COc1ccc(CN(C)C(=O)c2cc(-c3ccc(C)cc3C)nc3ccccc23)c(OC)c1OC | -3.9% (inactive)
Cc1ccc(C)c(Oc2cc(NC(=O)CCCn3nc(C)c([N+](=O)[O-])c3C)cc([N+](=O)[O-])c2)c1 | -13.6% (inactive)
Cc1sc2ncnc(N3CCN(S(=O)(=O)c4ccc(F)cc4)CC3)c2c1C | 15% (inactive)
CCOc1cc(Br)cc(/C=N/NC(=O)c2cccnc2)c1O | 69.2% (active)
CC(C)n1c(SCC(=O)N2CCCCC2)nc2c1c(=O)n(C)c(=O)n2C | 40.9% (inactive)
COc1cc(Nc2c3ccccc3nc3ccccc23)cc(OC)c1OC | -0.2% (inactive)
Cc1ccccc1OCc1nc2ccccc2c(=O)n1/N=C/c1cn[nH]c1-c1ccc(Br)cc1 | 3.5% (inactive)
Cc1ccc(NCC(=O)N/N=C\c2ccc([N+](=O)[O-])o2)cc1 | 35.7% (inactive)
COCCn1c(C)cc(C(=O)CSc2ncnc3sc4c(c23)CCC4)c1C | 14.2% (inactive)
COC(=O)/C(=C\c1cc(OC)c(OC)c(OC)c1)c1nc2ccccc2[nH]1 | -13.3% (inactive)
Cc1cc(C)c(C(=O)/C=C/c2cccc3ccccc23)c(=O)[nH]1 | 92.8% (active)
O=C(CN1C(=O)c2cccnc2Oc2ccc(Cl)cc21)NC1CCCCCC1 | 25.9% (inactive)
O=C(CCl)Nc1cc(S(=O)(=O)N2CCCCCC2)ccc1Cl | 17.6% (inactive)
